Source: article PMC5700166

Columns and labels:
Test in all cases: protein-binding microarray (PBM); PBM: ~300 nM protein, 6 mM HEPES pH 7.8, 80 mM KCl, 0.5 mM EDTA, 0.5 mM EGTA, 6% glycerol, 35 ng/ul poly-dIdC, 1% milk, 1 h, room temperature; Ap Aiptasia and Nv Nematostella (sea anemones) / Co Capsaspora / Aq Amphimedon (sponge) / Dm Drosophila / Hu human; RHD is the Rel homology domain; high values mean tight binding
Details in all cases: dsDNA, one strand shown
GST-Ap-NF-kB RHD = target: T1, GST-Ap-NF-kB RHD (Exaiptasia pallida (Aiptasia), UniProt A0A913YAJ5 2-422)
T1 sequence: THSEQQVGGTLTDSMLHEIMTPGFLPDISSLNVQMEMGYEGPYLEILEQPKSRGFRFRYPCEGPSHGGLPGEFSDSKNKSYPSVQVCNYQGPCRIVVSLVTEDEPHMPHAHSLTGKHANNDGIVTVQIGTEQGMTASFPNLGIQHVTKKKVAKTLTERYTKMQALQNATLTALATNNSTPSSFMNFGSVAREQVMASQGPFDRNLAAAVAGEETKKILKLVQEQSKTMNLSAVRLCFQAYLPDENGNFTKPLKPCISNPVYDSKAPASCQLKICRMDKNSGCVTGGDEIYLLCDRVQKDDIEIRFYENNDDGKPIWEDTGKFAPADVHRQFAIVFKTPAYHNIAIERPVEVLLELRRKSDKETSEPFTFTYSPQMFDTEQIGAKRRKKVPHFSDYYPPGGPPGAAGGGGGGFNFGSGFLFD

[1] = target: T2, GST-Nv-NF-kB (Cys allele) (Nematostella vectensis, UniProt E5G601 2-411)
T2 sequence: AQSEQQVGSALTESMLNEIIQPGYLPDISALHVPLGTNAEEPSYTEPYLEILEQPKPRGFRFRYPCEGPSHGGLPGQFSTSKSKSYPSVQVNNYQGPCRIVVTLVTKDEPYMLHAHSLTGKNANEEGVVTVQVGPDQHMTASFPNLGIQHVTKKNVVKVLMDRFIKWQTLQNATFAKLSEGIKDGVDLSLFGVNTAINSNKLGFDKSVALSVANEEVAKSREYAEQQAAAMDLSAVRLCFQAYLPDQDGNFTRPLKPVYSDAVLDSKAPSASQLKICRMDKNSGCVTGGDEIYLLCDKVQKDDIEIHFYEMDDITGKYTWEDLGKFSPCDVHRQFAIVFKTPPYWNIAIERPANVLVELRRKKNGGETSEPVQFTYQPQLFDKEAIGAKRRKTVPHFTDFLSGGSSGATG

GST-Co-NF-kB = target: T3, GST-Co-NF-kB (Capsaspora owczarzaki, UniProt F1ARL5 200-546)
T3 sequence: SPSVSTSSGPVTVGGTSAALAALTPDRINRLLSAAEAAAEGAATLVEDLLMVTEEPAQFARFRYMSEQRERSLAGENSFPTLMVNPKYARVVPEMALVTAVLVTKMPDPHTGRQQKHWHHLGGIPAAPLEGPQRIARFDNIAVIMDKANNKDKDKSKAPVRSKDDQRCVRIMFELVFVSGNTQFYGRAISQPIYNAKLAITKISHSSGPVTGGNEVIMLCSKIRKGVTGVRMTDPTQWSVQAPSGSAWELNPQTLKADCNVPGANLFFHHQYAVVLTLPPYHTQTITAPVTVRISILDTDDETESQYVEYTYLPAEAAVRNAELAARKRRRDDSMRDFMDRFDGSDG

GST-Dm-Relish = target: T4, GST-Dm-Relish (Drosophila melanogaster, UniProt Q94527 99-473)
T4 sequence: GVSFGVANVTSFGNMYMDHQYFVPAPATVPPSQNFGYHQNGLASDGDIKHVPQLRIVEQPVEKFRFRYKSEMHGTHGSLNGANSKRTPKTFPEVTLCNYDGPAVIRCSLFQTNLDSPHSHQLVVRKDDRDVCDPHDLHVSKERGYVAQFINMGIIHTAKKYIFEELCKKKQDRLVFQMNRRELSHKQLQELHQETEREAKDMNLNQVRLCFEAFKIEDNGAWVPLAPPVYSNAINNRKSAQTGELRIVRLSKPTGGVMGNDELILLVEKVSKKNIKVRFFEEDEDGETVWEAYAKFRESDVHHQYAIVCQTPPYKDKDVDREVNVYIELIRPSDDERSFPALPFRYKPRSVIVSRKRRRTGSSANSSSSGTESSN

GST-Aq-NF-kB = target: T5, GST-Aq-NF-kB (Amphimedon queenslandica, UniProt A9Y5G7 2-389)
T5 sequence: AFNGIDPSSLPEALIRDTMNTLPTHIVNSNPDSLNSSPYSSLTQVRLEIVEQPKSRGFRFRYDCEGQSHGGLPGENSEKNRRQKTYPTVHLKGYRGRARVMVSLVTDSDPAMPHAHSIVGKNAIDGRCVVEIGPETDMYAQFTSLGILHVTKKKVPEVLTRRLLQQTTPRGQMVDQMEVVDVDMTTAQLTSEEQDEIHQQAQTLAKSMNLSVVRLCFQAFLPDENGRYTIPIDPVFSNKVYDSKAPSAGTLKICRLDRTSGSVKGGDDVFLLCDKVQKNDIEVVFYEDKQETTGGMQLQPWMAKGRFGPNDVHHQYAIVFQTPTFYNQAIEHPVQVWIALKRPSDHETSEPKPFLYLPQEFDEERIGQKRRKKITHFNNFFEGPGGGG

Row | Sequence | binding signal (GST-Ap-NF-kB RHD) | binding signal [1] | binding signal (GST-Co-NF-kB) | binding signal (GST-Dm-Relish) | binding signal (GST-Aq-NF-kB)
1 | CCGATTAACATCAGAAAATCCCATGATGTTAATCGGGTCTTGATTCGCTTGACGCTGCTG | 4.49 z-score | 4.29 z-score | 1.54 z-score | 7.07 z-score | 4.36 z-score
2 | CCGATTAACATCAGGGAAACCACTGATGTTAATCGGGTCTTGATTCGCTTGACGCTGCTG | 3.4 z-score | 4.47 z-score | 3.12 z-score | 8.4 z-score | 6.48 z-score
3 | CCGATTAACATCAGGGAAAAAACTGATGTTAATCGGGTCTTGATTCGCTTGACGCTGCTG | 2.85 z-score | 4.45 z-score | 5.17 z-score | 5.49 z-score | 5.31 z-score
4 | CCGATTAACATCAGGTATTCCCATGATGTTAATCGGGTCTTGATTCGCTTGACGCTGCTG | 3.43 z-score | 2.67 z-score | 2.14 z-score | 7.54 z-score | 4.66 z-score
5 | CCGATTAACATCAGGGAAACCCATGATGTTAATCGGGTCTTGATTCGCTTGACGCTGCTG | 3.64 z-score | 4.19 z-score | 2.54 z-score | 8.17 z-score | 4.85 z-score
6 | CCGATTAACATCACGGAAACCCCTGATGTTAATCGGGTCTTGATTCGCTTGACGCTGCTG | 5.32 z-score | 4.37 z-score | 2.13 z-score | 7.12 z-score | 5.38 z-score
7 | CCGATTAACATCAGGGGAGTACATGATGTTAATCGGGTCTTGATTCGCTTGACGCTGCTG | 4.22 z-score | 2.88 z-score | 3.31 z-score | 6.35 z-score | 3.06 z-score
8 | CCGATTAACATCAGGGCGTCCCCTGATGTTAATCGGGTCTTGATTCGCTTGACGCTGCTG | 6.5 z-score | 5.76 z-score | 2.03 z-score | 8.13 z-score | 7.89 z-score
9 | CCGATTAACATCAGGGCAGCCCCTGATGTTAATCGGGTCTTGATTCGCTTGACGCTGCTG | 4.41 z-score | 4.88 z-score | 1.25 z-score | 4.16 z-score | 7.43 z-score
10 | CCGATTAACATCAAACTTTCCCATGATGTTAATCGGGTCTTGATTCGCTTGACGCTGCTG | 3.24 z-score | 4.83 z-score | 4.07 z-score | 1.39 z-score | 5.27 z-score
11 | CCGATTAACATCACGGGGAGTCCTGATGTTAATCGGGTCTTGATTCGCTTGACGCTGCTG | 7.06 z-score | 3.95 z-score | 4.24 z-score | 8.09 z-score | 5.02 z-score
12 | CCGATTAACATCAATTTCCCATATGATGTTAATCGGGTCTTGATTCGCTTGACGCTGCTG | 1.56 z-score | 3.3 z-score | 2.34 z-score | 2.14 z-score | 2.17 z-score
13 | CCGATTAACATCAAGGGGGTAAATGATGTTAATCGGGTCTTGATTCGCTTGACGCTGCTG | 5.28 z-score | 3.77 z-score | 6.69 z-score | 2.72 z-score | 4.26 z-score
14 | CCGATTAACATCACGCAATTCCCTGATGTTAATCGGGTCTTGATTCGCTTGACGCTGCTG | 2.72 z-score | 4.1 z-score | 2.33 z-score | 1.52 z-score | 3.43 z-score
15 | CCGATTAACATCACGGGGGGTAATGATGTTAATCGGGTCTTGATTCGCTTGACGCTGCTG | 4.02 z-score | 2.73 z-score | 6.28 z-score | 3.64 z-score | 3.77 z-score
16 | CCGATTAACATCAGACCTCCCCCTGATGTTAATCGGGTCTTGATTCGCTTGACGCTGCTG | 6.03 z-score | 3.94 z-score | 5.48 z-score | 2.4 z-score | 4.44 z-score
17 | CCGATTAACATCAGGGGTATACCTGATGTTAATCGGGTCTTGATTCGCTTGACGCTGCTG | 4.25 z-score | 2.43 z-score | 3.98 z-score | 4.15 z-score | 4.94 z-score
18 | CCGATTAACATCAAATAGCCCCCTGATGTTAATCGGGTCTTGATTCGCTTGACGCTGCTG | 5.01 z-score | 4.8 z-score | 2.9 z-score | 4.26 z-score | 5.62 z-score
19 | CCGATTAACATCACAACACCCCCTGATGTTAATCGGGTCTTGATTCGCTTGACGCTGCTG | 5.03 z-score | 3.99 z-score | 3.14 z-score | 4.4 z-score | 4.65 z-score
20 | CCGATTAACATCAAAGTGTCCCCTGATGTTAATCGGGTCTTGATTCGCTTGACGCTGCTG | 5.38 z-score | 4.57 z-score | 5.15 z-score | 1.98 z-score | 4.15 z-score
21 | CCGATTAACATCACGGGGTTGCCTGATGTTAATCGGGTCTTGATTCGCTTGACGCTGCTG | 1.46 z-score | 1.02 z-score | 1.38 z-score | 2.5 z-score | 2.2 z-score
22 | CCGATTAACATCACGGGACTCCCTGATGTTAATCGGGTCTTGATTCGCTTGACGCTGCTG | 5.53 z-score | 4.06 z-score | 1.53 z-score | 8.72 z-score | 5 z-score
23 | CCGATTAACATCACAACCCCCCCTGATGTTAATCGGGTCTTGATTCGCTTGACGCTGCTG | 5.55 z-score | 3.59 z-score | 3.83 z-score | 6.16 z-score | 4.6 z-score
24 | CCGATTAACATCAGGGAGTCCCATGATGTTAATCGGGTCTTGATTCGCTTGACGCTGCTG | 4.64 z-score | 3.33 z-score | 1.13 z-score | 9.06 z-score | 4.21 z-score
25 | CCGATTAACATCAAGGATTCCCGTGATGTTAATCGGGTCTTGATTCGCTTGACGCTGCTG | 2.73 z-score | 3.43 z-score | 3.1 z-score | 6.9 z-score | 3.92 z-score
26 | CCGATTAACATCAGAAGTTTCCCTGATGTTAATCGGGTCTTGATTCGCTTGACGCTGCTG | 4.01 z-score | 5.91 z-score | 5.14 z-score | 3.08 z-score | 6.09 z-score
27 | CCGATTAACATCAGGCTTTTCCCTGATGTTAATCGGGTCTTGATTCGCTTGACGCTGCTG | 2.62 z-score | 4.54 z-score | 2.51 z-score | 2.3 z-score | 6.49 z-score
